Here are results for 4 compounds from PMC11062922 (Nature Chemical Biology, 2023).

Like-named read-outs stand apart in the source and are kept apart here.

The subject of assay [1] is CDC42. Also on record: species or system human, MV4-11 + K-562 + COLO205 + SK-N-BE2 + OVCAR-8. To be noted: read-out: apparent Kd; compound concentrations: 100 nM and 1000 nM (sheet 'Samples'), CATDS: 0.112066673449154; n = 1.
Assay [2] deals with CSNK1A1. Further details: species or system human, MV4-11 + K-562 + COLO205 + SK-N-BE2 + OVCAR-8. To be noted: read-out: apparent Kd; compound concentrations: 100 nM and 1000 nM (sheet 'Samples'), CATDS: 0.11767767323313399; n = 1.
Assay [3] concerns CSNK1D. Further details: species or system human, MV4-11 + K-562 + COLO205 + SK-N-BE2 + OVCAR-8. The following applies: read-out: apparent Kd; compound concentrations: 100 nM and 1000 nM (sheet 'Samples'), CATDS: 0.430543569866988; n = 1.
Assay [4] concerns CSNK1E. Also on record: species or system human, MV4-11 + K-562 + COLO205 + SK-N-BE2 + OVCAR-8. The following applies: read-out: apparent Kd; compound concentrations: 100 nM and 1000 nM (sheet 'Samples'), CATDS: 0.24847771886196199; n = 1.
The subject of assay [5] is FLT3. Also on record: species or system human, MV4-11 + K-562 + COLO205 + SK-N-BE2 + OVCAR-8. The following applies: read-out: apparent Kd; compound concentrations: 100 nM and 1000 nM (sheet 'Samples'), CATDS: 0.12792168712312599; n = 1.
Assay [6] relates to GAK. Also on record: species or system human, MV4-11 + K-562 + COLO205 + SK-N-BE2 + OVCAR-8. The following applies: read-out: apparent Kd; compound concentrations: 100 nM and 1000 nM (sheet 'Samples'), CATDS: 0.12375475758879401; n = 1.
Assay [7] deals with RIOK2. Also on record: species or system human, MV4-11 + K-562 + COLO205 + SK-N-BE2 + OVCAR-8. To be noted: read-out: apparent Kd; compound concentrations: 100 nM and 1000 nM (sheet 'Samples'), CATDS: 0.107134967231821; n = 1.
Assay [8] concerns CDK7. Further details: species or system human, MV4-11 + K-562 + COLO205 + SK-N-BE2 + OVCAR-8. To be noted: read-out: apparent Kd; compound concentrations:100 nM and 1000 nM (sheet 'Samples'); n = 1.
Assay [9] deals with ERCC2. Further details: species or system human, MV4-11 + K-562 + COLO205 + SK-N-BE2 + OVCAR-8. The following applies: read-out: apparent Kd; compound concentrations:100 nM and 1000 nM (sheet 'Samples'); n = 1.
Assay [10] relates to GSK3A. Further details: species or system human, MV4-11 + K-562 + COLO205 + SK-N-BE2 + OVCAR-8. The following applies: read-out: apparent Kd, n = 1.
In assay [11] the test system is GSK3B. Further details: species or system human, MV4-11 + K-562 + COLO205 + SK-N-BE2 + OVCAR-8. To be noted: read-out: apparent Kd, n = 1.
For assay [12], the system named is PAK6. Further details: species or system human, MV4-11 + K-562 + COLO205 + SK-N-BE2 + OVCAR-8. To be noted: read-out: apparent Kd; compound concentrations:100 nM and 1000 nM (sheet 'Samples'); n = 1.
Assay [13] has as its system PKN1. Also on record: species or system human, MV4-11 + K-562 + COLO205 + SK-N-BE2 + OVCAR-8. The following applies: read-out: apparent Kd; compound concentrations:100 nM and 1000 nM (sheet 'Samples'); n = 1.
Assay [14] has as its system PRKCA. Also on record: species or system human, MV4-11 + K-562 + COLO205 + SK-N-BE2 + OVCAR-8. To be noted: read-out: apparent Kd, compound concentrations: 100 nM and 1000 nM (sheet 'Samples'), n = 1.
Assay [15] has as its system PRKCB. Further details: species or system human, MV4-11 + K-562 + COLO205 + SK-N-BE2 + OVCAR-8. The following applies: read-out: apparent Kd, n = 1.
Assay [16] deals with PRKCD. Also on record: species or system human, MV4-11 + K-562 + COLO205 + SK-N-BE2 + OVCAR-8. To be noted: read-out: apparent Kd, n = 1.
Assay [17] relates to PRKCQ. Further details: species or system human, MV4-11 + K-562 + COLO205 + SK-N-BE2 + OVCAR-8. The following applies: read-out: apparent Kd, n = 1.
In assay [18] the test system is RPS6KA6. Also on record: species or system human, MV4-11 + K-562 + COLO205 + SK-N-BE2 + OVCAR-8. To be noted: read-out: apparent Kd; compound concentrations:100 nM and 1000 nM (sheet 'Samples'); n = 1.
Assay [19] has as its system CDKL5. Also on record: species or system human, MV4-11 + K-562 + COLO205 + SK-N-BE2 + OVCAR-8. To be noted: read-out: apparent Kd, compound concentrations: 100 nM and 1000 nM (sheet 'Samples'), n = 1.
In assay [20] the test system is CLK1. Also on record: species or system human, MV4-11 + K-562 + COLO205 + SK-N-BE2 + OVCAR-8. The following applies: read-out: apparent Kd, compound concentrations: 100 nM and 1000 nM (sheet 'Samples'), n = 1.
The test system of assay [21] is CLK2. Also on record: species or system human, MV4-11 + K-562 + COLO205 + SK-N-BE2 + OVCAR-8. The following applies: read-out: apparent Kd; compound concentrations: 100 nM and 1000 nM (sheet 'Samples'), CATDS: 0.135718758721844; n = 1.
The subject of assay [22] is ICK. Further details: species or system human, MV4-11 + K-562 + COLO205 + SK-N-BE2 + OVCAR-8. To be noted: read-out: apparent Kd; compound concentrations: 100 nM and 1000 nM (sheet 'Samples'), CATDS: 0.107034687138564; n = 1.
For assay [23], the system named is CLK4. Further details: species or system human, MV4-11 + K-562 + COLO205 + SK-N-BE2 + OVCAR-8. To be noted: read-out: apparent Kd; compound concentrations: 100 nM and 1000 nM (sheet 'Samples'), CATDS: 0.13099506977266501; n = 1.
Assay [24] relates to ERN2. Further details: species or system human, MV4-11 + K-562 + COLO205 + SK-N-BE2 + OVCAR-8. The following applies: read-out: apparent Kd; compound concentrations: 100 nM and 1000 nM (sheet 'Samples'), CATDS: 0.122228474485695; n = 1.
Assay [25] deals with PAK4. Further details: species or system human, MV4-11 + K-562 + COLO205 + SK-N-BE2 + OVCAR-8. To be noted: read-out: apparent Kd; compound concentrations: 100 nM and 1000 nM (sheet 'Samples'), CATDS: 0.121686694160256; n = 1.
Assay [26] addresses Q6ZSR9 (human, UniProt Q6ZSR9). Also on record: species or system MV4-11 + K-562 + COLO205 + SK-N-BE2 + OVCAR-8. The following applies: read-out: apparent Kd; compound concentrations: 100 nM and 1000 nM (sheet 'Samples'), CATDS: 0.110463614954163; n = 1.
Setting [27] is: compound concentrations:100 nM and 1000 nM (sheet 'Samples').

Q6ZSR9, sequence (Q6ZSR9 whole entry, looked up): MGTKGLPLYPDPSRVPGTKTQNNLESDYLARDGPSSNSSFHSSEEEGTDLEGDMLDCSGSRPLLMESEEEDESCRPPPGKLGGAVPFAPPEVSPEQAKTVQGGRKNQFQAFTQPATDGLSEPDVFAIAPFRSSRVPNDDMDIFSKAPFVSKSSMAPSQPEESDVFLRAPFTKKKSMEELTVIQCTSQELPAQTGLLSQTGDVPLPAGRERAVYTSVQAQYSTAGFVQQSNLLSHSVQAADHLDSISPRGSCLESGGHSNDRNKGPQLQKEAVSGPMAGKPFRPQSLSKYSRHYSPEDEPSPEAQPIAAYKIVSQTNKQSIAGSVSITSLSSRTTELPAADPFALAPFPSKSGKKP

In the case of `CCc1nn2ncccc2c1-c1ccnc(NC2CC2)n1` [GW683768X], the potency estimated from few doses is 1390 nM in assay [1]; 1200 nM in assay [2]; 95.2 nM in assay [3]; 230 nM in assay [4]; 948 nM in [5]; 1040 nM in [6]. Further, the potency estimated from few doses in assay [7] is 1610 nM.

`CN(C)C[C@H]1CCn2c(c(C3=C(c4cn(C)c5ccccc45)C(=O)NC3=O)c3ccccc32)C1` [RO0320432-000]: the potency estimated from few doses is 1010 nM in [8]; 821 nM in assay [9]; 530 nM in assay [10] (setting [27]); 299 nM in assay [11] (setting [27]); 1540 nM in assay [12]; 1400 nM in [13]. Besides, the potency estimated from few doses in [14] (CATDS: 0.33942301458254898) is 18.6 nM; in [15] (setting [27]), 66.4 nM; in [16] (setting [27]), 27.1 nM; in assay [17] (setting [27]) it was 122 nM; in assay [18], 311 nM.

Turning to `Cn1cc(C2=C(c3cn(C)c4cc(N)ccc34)C(=O)NC2=O)c2ccccc21` [RO0317511-000], the potency estimated from few doses is 1810 nM in assay [19] (CATDS: 7.1774388141359599E-2); 816 nM in [20] (CATDS: 9.43888536674687E-2); 386 nM in assay [21]; 223 nM in assay [10] (compound concentrations: 100 nM and 1000 nM (sheet 'Samples'), CATDS: 0.18937077321649401); 193 nM in assay [11] (compound concentrations: 100 nM and 1000 nM (sheet 'Samples'), CATDS: 0.20850333664225901); 614 nM in assay [22]. Moreover, the potency estimated from few doses in assay [14] (CATDS: 8.3091420111897102E-2) was 1140 nM; in [15] (compound concentrations: 100 nM and 1000 nM (sheet 'Samples'), CATDS: 7.1835327532873305E-2), 1800 nM; in [16] (compound concentrations: 100 nM and 1000 nM (sheet 'Samples'), CATDS: 8.6510432478471705E-2), 1020 nM; in [17] (compound concentrations: 100 nM and 1000 nM (sheet 'Samples'), CATDS: 8.9522770196270404E-2), 930 nM.

`Cn1cc(C2=C(c3cn(C)c4c([N+](=O)[O-])cccc34)C(=O)NC2=O)c2ccccc21` [RO0317452-000]: the potency estimated from few doses in assay [19] (CATDS: 0.10582240505262699) was 2010 nM; in [20] (CATDS: 0.119262646968794), 1520 nM; in [23], 1260 nM; in assay [24], 1450 nM; in assay [10] (compound concentrations: 100 nM and 1000 nM (sheet 'Samples'), CATDS: 0.15449009445540701), 933 nM; in assay [11] (compound concentrations: 100 nM and 1000 nM (sheet 'Samples'), CATDS: 0.15136404639572901), 967 nM. The potency estimated from few doses in [25] is 1460 nM; in assay [26] it was 1810 nM.
